# The panel holds about 83,000 compounds, 20% with a hit somewhere; the sample as a whole holds those more often.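 The test compound was applied at a single concentration to cells in 96-well plates for 48 hours, and percent growth was recorded.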 Unmarked numbers belong to inactive results. Calls of active or inactive are those of the source. How the source made its calls: active means growth percent below 10; inactive means the rest.
# Experiments:
# Experiment in all cases: NCI-60 one-dose screen, 48 h (100 = growth as untreated, 0 = no growth, -100 = all killed)
# Details in all cases: 10 µM unless noted
# RPMI-8226 leukemia = test system: RPMI-8226 leukemia
# OVCAR-8 ovarian = test system: OVCAR-8 ovarian
# OVCAR-5 ovarian = test system: OVCAR-5 ovarian
# OVCAR-4 ovarian = test system: OVCAR-4 ovarian
# SK-OV-3 ovarian = test system: SK-OV-3 ovarian
# IGROV1 ovarian = test system: IGROV1 ovarian
# OVCAR-3 ovarian = test system: OVCAR-3 ovarian
# HS 578T breast = test system: HS 578T breast
# NCI/ADR-RES ovarian = test system: NCI/ADR-RES ovarian
# T-47D breast = test system: T-47D breast
# BT-549 breast = test system: BT-549 breast
# MDA-MB-435 melanoma = test system: MDA-MB-435 melanoma
# SW-620 colon = test system: SW-620 colon
# MCF7 breast = test system: MCF7 breast
# HCT-116 colon = test system: HCT-116 colon
# HCC-2998 colon = test system: HCC-2998 colon
# KM12 colon = test system: KM12 colon
# SR leukemia = test system: SR leukemia
SMILES,growth (RPMI-8226 leukemia),growth (OVCAR-8 ovarian),growth (OVCAR-5 ovarian),growth (OVCAR-4 ovarian),growth (SK-OV-3 ovarian),growth (IGROV1 ovarian),growth (OVCAR-3 ovarian),growth (HS 578T breast),growth (NCI/ADR-RES ovarian),growth (T-47D breast),growth (BT-549 breast),growth (MDA-MB-435 melanoma),growth (SW-620 colon),growth (MCF7 breast),growth (HCT-116 colon),growth (HCC-2998 colon),growth (KM12 colon),growth (SR leukemia)
O=C1NC(=O)C(CC(=O)n2c(-c3ccccc3)nc3ccccc32)C(=O)N1,101%,101%,103%,103%,98.3%,93.3%,106%,102%,103%,93.5%,101%,106%,104%,92.4%,104%,113%,101%,–
CCCNc1nc(SC)nc(-c2cccc(N)c2)c1C#N,103%,99.1%,101%,92.4%,93.7%,92.2%,110%,93.1%,101%,86.2%,97.7%,103%,98.7%,89.1%,96.3%,108%,101%,–
COc1ccc2nc3cc(Cl)ccc3c(N3CCN(c4nccc(Nc5ccc(Cl)cc5)n4)CC3)c2c1,43.9%,–,90.6%,60.7%,88.4%,83.1%,49.5%,84.3%,80.7%,32.2%,–,78.7%,73.7%,41.6%,12%,92.3%,62.3%,30.4%
COc1cnc2c(c1)C(=O)c1c-2n(CCCN2CCN(C)CC2)c(=O)c2cc([N+](=O)[O-])ccc12,-41.6% (active),–,111%,-81.7% (active),86.6%,-55.2% (active),-84.6% (active),94.8%,-2.68% (active),-57.2% (active),-54.6% (active),-93.8% (active),-73% (active),-40.1% (active),-83.8% (active),–,-29% (active),-23.6% (active)
COc1ccccc1-c1ccc2c(N)c(C(=O)c3ccc4c(c3)OCO4)sc2n1,62.2%,–,87.7%,95.7%,78.3%,78.1%,69.8%,87.6%,38.7%,–,71.4%,2.68% (active),42.2%,36.3%,42.4%,71.4%,53.8%,9.21% (active)
CCOC(=O)C(=Cc1ccccc1F)C(=O)OCC,93.1%,105%,106%,97%,106%,95.2%,95.2%,104%,100%,67.4%,87.4%,84.6%,107%,58.6%,75.1%,110%,84.7%,–
CC/C=C\C[C@H](F)C/C=C1/C(=O)C=C[C@@H]1C/C=C\CCCC(=O)O,-3.41% (active),11.2%,86.1%,83.6%,86.4%,65.4%,26.9%,84%,9.24% (active),71.9%,68.8%,21.6%,30.9%,22.6%,-15.7% (active),81.9%,22.3%,–
O=C1c2cc3c(cc2-c2c1c1cc(Cl)c(Cl)cc1c(=O)n2C[C@H](O)CO)OCO3,-8.53% (active),–,-23% (active),-51.8% (active),-54% (active),-2.45% (active),-54.2% (active),33%,-29.4% (active),-20.2% (active),-10.3% (active),-24.8% (active),12.7%,-0.37% (active),-25.4% (active),-5.57% (active),-21% (active),-23.2% (active)
COc1ccc(S(=O)(=O)NCCCNc2cc(-c3c(-c4cccc(OC)c4)nc4sccn34)ccn2)cc1,13.1%,38.5%,86.3%,36.4%,73.4%,51.8%,52.1%,62.9%,32.5%,2.13% (active),45.1%,44.4%,63.7%,34.5%,47.3%,70.7%,39.6%,–
Cc1ccc2c(c1)C(=O)/C(=C/c1ccc(OCC(=O)c3ccccc3)cc1)O2,216%,–,107%,–,106%,75.9%,106%,105%,88.1%,77.8%,112%,106%,108%,88.7%,93.4%,125%,101%,107%
Cn1c(=O)c2c(ncn2CC[N+](C)(C)C)n(C)c1=O,104%,105%,105%,105%,99.4%,102%,105%,110%,102%,88.8%,115%,104%,106%,99.9%,100%,102%,105%,–
COc1ccc2nc3cc(Cl)ccc3c(N3CCN(c4nccc(NCc5ccccc5)n4)CC3)c2c1,63.2%,71.4%,106%,67.3%,98.1%,92%,63.3%,83.3%,78.5%,41.8%,27.5%,73.9%,68%,24.6%,25.8%,84.3%,77%,–
CC(C)(C)c1nn(-c2ccccc2)c2c1CC1(CN2Cc2ccc3c(c2)OCO3)C(=O)c2ccccc2C1=O,85.8%,89.2%,105%,123%,115%,96.6%,123%,120%,101%,94.6%,101%,106%,101%,97.9%,88.9%,96.9%,105%,–
NC1=CC(=O)C(=O)c2ccccc21,79.3%,–,93.3%,69.3%,92.6%,89.7%,84.1%,99.5%,58.7%,56.4%,90.4%,-72.4% (active),98.9%,86%,63.4%,95%,95.7%,81.8%
CN(C)CC(=O)Nc1ccc(Cn2nnc3c2C(=O)c2nnn(Cc4ccc(NC(=O)CN(C)C)cc4)c2C3=O)cc1,-34% (active),-31.6% (active),-35.7% (active),-94.9% (active),-44% (active),-74.4% (active),-59.1% (active),7.7% (active),88.6%,-51.7% (active),-89.7% (active),-87.5% (active),-27.3% (active),-61.6% (active),-87.7% (active),-51.2% (active),-54.6% (active),–
COc1ccc2nc3cc(Cl)ccc3c(N3CCN(c4ccnc(N5CCOCC5)n4)CC3)c2c1,11.3%,59.2%,83.8%,55.6%,85.5%,77.8%,4.76% (active),99.2%,73.2%,-37.9% (active),93.1%,57%,3.94% (active),-82% (active),1.63% (active),12.9%,53.2%,–
O=[N+]([O-])c1cccc(-c2nc3sccn3c2-c2ccnc(NCCNS(=O)(=O)c3ccc(C(F)(F)F)cc3)n2)c1,4.8% (active),26.1%,87.4%,31.2%,74%,27.1%,40.5%,66.4%,26.9%,-3.01% (active),26.4%,20.7%,69.8%,21.9%,35.6%,65.2%,22.5%,–
O=C(CNC1C2CC3CC(C2)CC1C3)Sc1nnc2sc3ccccc3n12 (configuration not stated),97.3%,106%,100%,87.6%,94.2%,104%,98.2%,89.5%,99.2%,87.2%,98%,101%,94.8%,88.7%,93.6%,113%,101%,–
